Where “and” joins values, the source holds several entries; their conditions need not be identical. Identical values can stand only once. Records with an inconclusive call do not appear. Some compounds were tested as several samples or in several runs, with calls that do not always agree. Calls of active or inactive are those of the source. Unless noted, calls come from the whole dose curve; as a rule, active = well fitted curve in the direction sought with a large enough effect in the repeat runs; inconclusive = weak or mixed curves; inactive = no such curve, though single readings can be large; an effect the other way counts as inactive or inconclusive.

A short description of test [1]: Caspase-3/7 induction in HepG2 cells by small molecules, qHTS assay (AID 1346978). Note: nearly all actives have a fitted effect of over 15% in size. In a few lines: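 Caspase-3/7 induction was measured by Caspase-Glo 3/7 luminescence (30 min, room temperature) after a 17 hr compound exposure of wild-type HepG2 cells seeded at 2,000 per well and pre-incubated 5 hr.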
In general terms: qHTS replaces the single test concentration by a dilution series.

A short description of test [2]: Caspase-3/7 induction in CHO-K1 cells by small molecules, qHTS cell viability counter screen (AID 1346979). Note: nearly all actives have a fitted effect of over 35% in size. Note: potency is the fitted concentration of half-maximal effect. In a few lines:
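Wild-type CHO-K1 cells (1,500/well) treated with compound after 5 h plating; after 16 h at 37C, viability read as CellTiter-Fluor fluorescence following 1 h reagent incubation, in the same wells as the caspase read.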

Test [3] is described as follows: Caspase-3/7 induction in CHO-K1 cells by small molecules, qHTS assay (AID 1346980). Note: nearly all actives have a fitted effect of over 15% in size. In a few lines:
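Luminescent Caspase-Glo 3/7 read (30min, room temperature) quantified apoptosis induction. Cells were wild-type CHO-K1, treated with compound for 17hr at 37 C and 5% CO2.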

The nature of test [4]: Caspase-3/7 induction in HepG2 cells by small molecules, qHTS cell viability counter screen (AID 1346981). Note: nearly all actives have a fitted effect of over 30% in size. Note: potency is the fitted concentration of half-maximal effect. In a few lines:
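Wild-type HepG2 cells (2,000/well) were allowed to settle for 5 hr at 37 C, 5% CO2, then dosed with compounds in DMSO by pin transfer. After 16 hr at 37 C, CellTiter-Fluor was added and fluorescence read 1 hr later.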

Test [5] addresses Nuclear receptor subfamily 1 group I member 2 (Homo sapiens) (UniProt O75469). Kind of test: Human pregnane X receptor (PXR) small molecule agonists, qHTS assay (AID 1346982). Note: nearly all actives have a fitted effect of over 35% in size. Note: potency is the fitted concentration of half-maximal effect. The procedure, abridged:
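PXR-Luc HepG2 cells (CYP3A4 promoter-driven luciferase) were seeded in medium with 5% charcoal-stripped FBS, left 5 hr at 37 C, then exposed to compounds in DMSO for 24 hr. Luminescence was read after ONE-Glo addition.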

The target of test [6] is Acetylcholinesterase (Homo sapiens) (UniProt P22303). Kind of test: Acetylcholinesterase (AChE) small molecule antagonists: colormetric cell-based qHTS assay (AID 1347395; calls by dose curve; note: nearly all actives have a fitted effect of over 30% in size; note: potency is the fitted concentration of half-maximal effect). In a few lines: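 SH-SY5Y cells attached overnight, exposed to compound 30 min at 37 C, then given DTNB/acetylthiocholine; after 90 min at 37 C, colorimetric thiocholine read gives cellular AChE activity.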
Acetylcholinesterase (Homo sapiens), sequence (P22303 whole entry, looked up): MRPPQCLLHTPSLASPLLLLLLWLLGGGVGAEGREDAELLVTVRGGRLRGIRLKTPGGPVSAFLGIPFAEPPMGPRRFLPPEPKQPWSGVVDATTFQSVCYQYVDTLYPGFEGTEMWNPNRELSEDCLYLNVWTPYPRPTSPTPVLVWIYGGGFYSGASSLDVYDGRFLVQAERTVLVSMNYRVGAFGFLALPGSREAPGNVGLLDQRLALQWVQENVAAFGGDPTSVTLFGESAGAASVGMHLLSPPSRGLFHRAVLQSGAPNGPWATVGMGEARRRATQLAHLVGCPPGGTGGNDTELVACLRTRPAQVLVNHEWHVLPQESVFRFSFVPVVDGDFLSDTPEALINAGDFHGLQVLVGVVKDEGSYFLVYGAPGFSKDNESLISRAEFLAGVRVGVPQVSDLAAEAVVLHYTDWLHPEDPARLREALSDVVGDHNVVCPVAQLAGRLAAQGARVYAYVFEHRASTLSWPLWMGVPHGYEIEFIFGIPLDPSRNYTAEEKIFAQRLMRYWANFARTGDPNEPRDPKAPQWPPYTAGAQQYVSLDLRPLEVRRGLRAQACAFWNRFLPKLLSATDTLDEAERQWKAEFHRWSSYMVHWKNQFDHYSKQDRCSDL

Test [7] shares this target. Kind of test: Acetylcholinesterase (AChE) small molecule antagonists: enzyme-based qHTS assay (AID 1347397; calls by dose curve; note: nearly all actives have a fitted effect of over 55% in size). The following applies: Potency: AChE enzyme activity inhibition. In a few lines:
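Absorbance-based detection of thiocholine with DTNB served as the read-out. Recombinant human AChE was exposed to compound for 30 min at RT before a 10 min RT incubation with acetylthiocholine.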

Test [8] has the same target. Kind of test: Acetylcholinesterase (AChE) small molecule antagonists: fluorescence cell-based qHTS assay (AID 1347398; calls by dose curve; note: nearly all actives have a fitted effect of over 50% in size). The conditions noted are these: Potency: AChE activity. The procedure, abridged: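 Fluorimetric cell-based assay: intact SH-SY5Y cells, 30 min compound preincubation at 37 C, acetylthiocholine substrate with thiol probe Thiolite Green, 40 min RT development, fluorescence 490/520 nm.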

Test [9] has the same target. The experiment in a line: Acetylcholinesterase (AChE) small molecule antagonists: enzyme-based qHTS assay with human liver microsomes (AID 1347399; calls by dose curve; note: nearly all actives have a fitted effect of over 60% in size). The following applies: Potency: qHTS inhibition. The procedure, abridged:
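Recombinant human AChE (50 mU/mL in the enzyme mix) and human liver microsomes (0.25 mg/mL final) were preincubated with compound and NADPH (0.25 mg/mL final) for 30 min at 37 C. Acetylthiocholine/DTNB was then added; thiocholine was read colorimetrically after 10 min at room temperature.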

The target in test [10] is Cytochrome P450 2D6 (Homo sapiens) (UniProt P10635). Kind of test: Cytochrome P450 Family 2 Subfamily D Member 6 (CYP2D6) small molecule antagonists: luciferase reporter qHTS assay (AID 1671196). For activity change, negative = inhibition: series mostly up to about 120 µM. Note: nearly all actives have a fitted effect of over 50% in size. Note: potency is the fitted concentration of half-maximal effect. In a few lines:
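CYP2D6 enzyme–substrate mix was held with compound for 10 min at room temperature, then NADPH regeneration solution was added and the reaction ran 1 h at room temperature. Luciferin product was detected by luminescence after 20 min with detection reagent.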
Background: Reporter assays use an easily measured gene product as a stand-in for the process of interest.

Test [11] deals with Cytochrome P450 2C19 (Homo sapiens) (UniProt P33261). The experiment in a line: Cytochrome P450 Family 2 Subfamily C Member 19 (CYP2C19) small molecule antagonists: luciferase reporter qHTS assay (AID 1671197). For activity change, negative = inhibition: series mostly up to about 120 µM. Note: nearly all actives have a fitted effect of over 65% in size. Note: potency is the fitted concentration of half-maximal effect. The procedure, abridged:
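P450-Glo CYP2C19 screening system; proluciferin substrate; DMSO compound stocks; 10 min RT preincubation; NADPH regeneration, 1 h at 37C; luciferin detection reagent, 20 min RT; luminescence as RLU.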

Test [12] concerns the target Cytochrome P450 2C9 (Homo sapiens) (UniProt P11712). Kind of test: Cytochrome P450 Family 2 Subfamily C Member 9 (CYP2C9) small molecule antagonists: luciferase reporter qHTS assay (AID 1671198). For activity change, negative = inhibition: series mostly up to about 120 µM. Note: nearly all actives have a fitted effect of over 50% in size. Note: potency is the fitted concentration of half-maximal effect. In a few lines:
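Enzyme-substrate mix preincubated with compound 10 min at room temperature; reaction started with NADPH regeneration solution, 1 h 37C. Luminescent luciferin product read after 20 min detection reagent.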

For test [13], the target named is Cytochrome P450 1A2 (Homo sapiens) (UniProt P05177). The experiment in a line: Cytochrome P450 Family 1 Subfamily A Member 2 (CYP1A2) small molecule antagonists: luciferase reporter qHTS assay (AID 1671199). For activity change, negative = inhibition: series mostly up to about 120 µM. Note: nearly all actives have a fitted effect of over 50% in size. Note: potency is the fitted concentration of half-maximal effect. In a few lines: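 Human CYP1A2 activity measured with a P450-Glo proluciferin substrate; compounds in DMSO preincubated 10 min at room temperature with enzyme-substrate mix, then NADPH regeneration system added for 1 h. Luciferin detection reagent, 20 min, luminescence read.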
Cytochrome P450 1A2 (Homo sapiens), sequence (P05177 whole entry, looked up): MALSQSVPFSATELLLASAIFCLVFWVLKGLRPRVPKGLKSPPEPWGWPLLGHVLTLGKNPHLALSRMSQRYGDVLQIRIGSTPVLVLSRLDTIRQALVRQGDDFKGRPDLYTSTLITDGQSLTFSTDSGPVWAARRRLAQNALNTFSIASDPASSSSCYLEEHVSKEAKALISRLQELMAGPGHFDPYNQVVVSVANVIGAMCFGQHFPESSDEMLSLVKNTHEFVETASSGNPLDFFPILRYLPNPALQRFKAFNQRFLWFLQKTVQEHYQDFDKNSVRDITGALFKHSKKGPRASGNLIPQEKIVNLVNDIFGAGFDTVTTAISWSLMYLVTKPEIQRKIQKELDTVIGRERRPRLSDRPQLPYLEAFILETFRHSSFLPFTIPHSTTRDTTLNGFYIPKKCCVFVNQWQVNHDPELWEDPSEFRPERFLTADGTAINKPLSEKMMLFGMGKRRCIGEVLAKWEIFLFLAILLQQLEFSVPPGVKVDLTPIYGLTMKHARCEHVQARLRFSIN

The target of test [14] is Voltage-gated inwardly rectifying potassium channel KCNH2 (Homo sapiens) (UniProt Q12809). Kind of test: Human Ether-a-go-go-Related Gene (hERG) channel small molecule antagonists: fluorescence cell-based qHTS assay (AID 1671200). The procedure, abridged:
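hERG-U2OS cells plated overnight at 37 C, loaded with FluxOR II dye 1 h at RT in dark; after 10 min, thallium stimulus added. Fluorescence (480/540 nm) read kinetically for 2 min at 1 s intervals.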
In general terms: The hERG channel carries a current that helps repolarise heart muscle cells.

Test [15] deals with Cytochrome P450 3A4 (Homo sapiens) (UniProt P08684). The experiment in a line: Cytochrome P450 Family 3 Subfamily A Member 4 (CYP3A4) small molecule antagonists: luciferase reporter qHTS assay (AID 1671201). For activity change, negative = inhibition: series mostly up to about 120 µM. Note: nearly all actives have a fitted effect of over 50% in size. Note: potency is the fitted concentration of half-maximal effect. The procedure, abridged:
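P450-Glo CYP3A4 luminescent assay: compounds preincubated 10 min at room temperature with enzyme and proluciferin substrate, NADPH regeneration added, 1 h room-temperature reaction, stopped with luciferin detection reagent; luminescence read after 20 min. Ketoconazole positive control.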

Test [16] concerns the target Nuclear receptor subfamily 1 group I member 2 (Rattus norvegicus) (UniProt Q9R1A7). Kind of test: Rat pregnane X receptor (rPXR) activation by small molecules, qHTS assay (AID 1346983). Note: nearly all actives have a fitted effect of over 20% in size. The conditions noted are these: rPXR luciferase reporter cells, One-Glo luminescence, 24 h; stronger effect = higher value. The procedure, abridged:
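Luminescent readout (One-Glo luciferase, 30 min room temperature) followed 24 hr compound treatment at 37 C of rPXR cells plated 2,000 per well and preincubated 5hr; qHTS format with compounds delivered in DMSO.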

The target in test [17] is Nuclear receptor subfamily 1 group I member 2 (Homo sapiens) (UniProt O75469). The experiment in a line: CYP3A4 induction through human pregnane X receptor (PXR) by small molecules, qHTS assay (AID 1346984). Note: nearly all actives have a fitted effect of over 40% in size. The procedure, abridged:
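DPX-2 cells (HepG2 co-transfected with PXR and CYP3A4 promoter-luciferase) treated with compounds 24 h at 37C; luciferin-IPA CYP3A4 substrate 3uM final added for 3 h, then One-Glo; luminescence read. qHTS format.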

Test [18] shares this target. Kind of test: Human pregnane X receptor (PXR) activation by small molecules, qHTS assay (AID 1346985). Note: nearly all actives have a fitted effect of over 40% in size. In a few lines:
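DPX-2 cells (HepG2 co-transfected with a PXR response element and a CYP3A4-promoter luciferase construct) were seeded at 2,000 per well, rested 5 hr at 37C, then exposed to DMSO-dissolved compounds for 24 hr. Activation was read as luciferase luminescence.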
% is set by controls: 0 for no effect and ±100 for the full control effect.

Cytochrome P450 2C9 (Homo sapiens), sequence (P11712 whole entry, looked up): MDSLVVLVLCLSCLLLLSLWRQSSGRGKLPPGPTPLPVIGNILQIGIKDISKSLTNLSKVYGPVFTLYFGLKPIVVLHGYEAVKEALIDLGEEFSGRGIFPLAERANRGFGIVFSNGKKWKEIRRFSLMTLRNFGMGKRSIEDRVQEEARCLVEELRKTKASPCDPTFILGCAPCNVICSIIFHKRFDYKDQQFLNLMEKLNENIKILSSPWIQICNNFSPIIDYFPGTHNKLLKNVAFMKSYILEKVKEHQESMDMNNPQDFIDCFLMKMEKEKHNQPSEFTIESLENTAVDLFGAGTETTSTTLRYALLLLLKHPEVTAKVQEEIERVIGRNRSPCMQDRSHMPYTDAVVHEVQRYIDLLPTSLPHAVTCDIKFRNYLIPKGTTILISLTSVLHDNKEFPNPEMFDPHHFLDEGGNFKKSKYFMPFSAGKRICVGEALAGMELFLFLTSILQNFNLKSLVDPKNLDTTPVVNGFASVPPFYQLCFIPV
Nuclear receptor subfamily 1 group I member 2 (Homo sapiens), sequence (O75469 whole entry, looked up): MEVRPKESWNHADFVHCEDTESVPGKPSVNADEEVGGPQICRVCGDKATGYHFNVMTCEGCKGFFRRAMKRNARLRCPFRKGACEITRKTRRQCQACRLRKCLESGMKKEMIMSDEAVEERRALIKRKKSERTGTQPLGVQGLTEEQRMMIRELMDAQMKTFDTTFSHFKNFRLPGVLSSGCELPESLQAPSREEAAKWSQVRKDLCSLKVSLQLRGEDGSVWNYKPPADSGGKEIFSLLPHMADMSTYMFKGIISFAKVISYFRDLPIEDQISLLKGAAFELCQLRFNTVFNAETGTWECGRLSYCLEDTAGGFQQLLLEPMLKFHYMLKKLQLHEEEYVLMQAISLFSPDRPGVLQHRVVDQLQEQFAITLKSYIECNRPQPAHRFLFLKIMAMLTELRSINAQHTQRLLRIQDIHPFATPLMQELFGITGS
Cytochrome P450 2C19 (Homo sapiens), sequence (P33261 whole entry, looked up): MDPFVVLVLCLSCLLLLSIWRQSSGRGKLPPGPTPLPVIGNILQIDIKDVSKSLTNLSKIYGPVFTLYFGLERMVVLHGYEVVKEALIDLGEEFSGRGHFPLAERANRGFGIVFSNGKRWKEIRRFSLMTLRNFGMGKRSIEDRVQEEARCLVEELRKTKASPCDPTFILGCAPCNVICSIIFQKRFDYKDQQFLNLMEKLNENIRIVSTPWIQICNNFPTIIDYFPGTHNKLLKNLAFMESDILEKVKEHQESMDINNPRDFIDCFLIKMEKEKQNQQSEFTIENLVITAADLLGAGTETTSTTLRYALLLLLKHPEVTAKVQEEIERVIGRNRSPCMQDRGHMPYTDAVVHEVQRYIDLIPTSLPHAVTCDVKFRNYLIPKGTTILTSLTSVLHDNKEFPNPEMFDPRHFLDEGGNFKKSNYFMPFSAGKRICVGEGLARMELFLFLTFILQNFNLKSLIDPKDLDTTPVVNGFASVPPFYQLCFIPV
Voltage-gated inwardly rectifying potassium channel KCNH2 (Homo sapiens), sequence (Q12809 whole entry, looked up): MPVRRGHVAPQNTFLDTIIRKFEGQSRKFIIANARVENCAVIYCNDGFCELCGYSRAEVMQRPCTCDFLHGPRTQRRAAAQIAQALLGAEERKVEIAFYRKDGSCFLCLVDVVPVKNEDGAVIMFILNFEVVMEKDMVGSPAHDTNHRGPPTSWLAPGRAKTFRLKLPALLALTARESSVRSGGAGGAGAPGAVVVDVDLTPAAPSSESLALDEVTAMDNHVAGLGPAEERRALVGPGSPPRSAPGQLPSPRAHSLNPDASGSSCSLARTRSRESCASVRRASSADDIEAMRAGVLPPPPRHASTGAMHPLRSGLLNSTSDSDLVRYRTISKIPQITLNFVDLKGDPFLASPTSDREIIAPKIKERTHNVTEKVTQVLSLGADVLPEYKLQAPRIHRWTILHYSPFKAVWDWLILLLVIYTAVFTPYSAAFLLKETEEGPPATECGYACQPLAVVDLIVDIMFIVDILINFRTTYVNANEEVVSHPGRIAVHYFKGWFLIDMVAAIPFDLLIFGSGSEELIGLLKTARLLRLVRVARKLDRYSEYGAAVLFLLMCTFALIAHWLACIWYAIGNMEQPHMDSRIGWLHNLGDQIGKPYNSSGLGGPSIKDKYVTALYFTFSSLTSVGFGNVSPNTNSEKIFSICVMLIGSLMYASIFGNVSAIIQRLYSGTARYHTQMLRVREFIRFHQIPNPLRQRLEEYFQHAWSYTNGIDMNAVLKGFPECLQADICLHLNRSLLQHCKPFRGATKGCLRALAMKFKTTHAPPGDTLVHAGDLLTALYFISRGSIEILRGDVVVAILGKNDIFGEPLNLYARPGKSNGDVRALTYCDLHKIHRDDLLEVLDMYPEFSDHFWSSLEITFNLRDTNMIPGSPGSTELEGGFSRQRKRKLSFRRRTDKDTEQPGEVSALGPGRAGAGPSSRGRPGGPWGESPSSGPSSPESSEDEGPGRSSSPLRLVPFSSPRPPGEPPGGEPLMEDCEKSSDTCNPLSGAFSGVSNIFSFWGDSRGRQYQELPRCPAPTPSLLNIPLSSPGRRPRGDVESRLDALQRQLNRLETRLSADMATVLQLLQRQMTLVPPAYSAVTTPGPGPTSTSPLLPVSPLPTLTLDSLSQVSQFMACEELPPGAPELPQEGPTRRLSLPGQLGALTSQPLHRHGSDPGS
Cytochrome P450 3A4 (Homo sapiens), sequence (P08684 whole entry, looked up): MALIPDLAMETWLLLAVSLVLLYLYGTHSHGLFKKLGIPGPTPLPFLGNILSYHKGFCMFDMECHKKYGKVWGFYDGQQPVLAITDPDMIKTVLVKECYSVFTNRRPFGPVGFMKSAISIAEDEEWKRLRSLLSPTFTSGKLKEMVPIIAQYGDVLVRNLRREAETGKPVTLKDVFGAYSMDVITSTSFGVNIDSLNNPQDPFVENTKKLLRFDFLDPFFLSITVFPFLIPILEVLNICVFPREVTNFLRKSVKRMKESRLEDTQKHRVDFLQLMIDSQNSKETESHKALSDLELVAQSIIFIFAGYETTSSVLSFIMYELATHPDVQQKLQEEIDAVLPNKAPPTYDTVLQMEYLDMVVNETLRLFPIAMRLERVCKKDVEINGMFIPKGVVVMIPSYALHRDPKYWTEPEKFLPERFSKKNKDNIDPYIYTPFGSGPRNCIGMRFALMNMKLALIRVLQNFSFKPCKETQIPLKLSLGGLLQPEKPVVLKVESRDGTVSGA
Cytochrome P450 2D6 (Homo sapiens), sequence (P10635 whole entry, looked up): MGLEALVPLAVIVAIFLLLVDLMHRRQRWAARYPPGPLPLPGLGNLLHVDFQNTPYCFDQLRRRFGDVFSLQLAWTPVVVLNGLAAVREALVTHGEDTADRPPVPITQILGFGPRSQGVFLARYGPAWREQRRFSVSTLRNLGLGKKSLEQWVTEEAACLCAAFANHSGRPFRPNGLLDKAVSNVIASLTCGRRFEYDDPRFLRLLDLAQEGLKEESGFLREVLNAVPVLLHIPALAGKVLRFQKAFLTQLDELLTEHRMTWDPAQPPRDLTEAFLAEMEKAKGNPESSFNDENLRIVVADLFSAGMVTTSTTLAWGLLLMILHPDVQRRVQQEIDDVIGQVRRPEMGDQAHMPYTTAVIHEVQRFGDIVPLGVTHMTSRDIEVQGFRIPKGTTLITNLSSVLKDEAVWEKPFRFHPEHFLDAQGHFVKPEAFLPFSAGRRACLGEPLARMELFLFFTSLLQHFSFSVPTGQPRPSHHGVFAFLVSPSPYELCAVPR

In the case of `Clc1ccccc1-c1nnc(-c2ccccc2Cl)nn1`, the Potency result in test [1], in test [3], in [4], in [6], in test [7] and in test [8] was “inactive” each time. In addition, the Potency entry in test [9], in [10], in [12] and in test [14] was “inactive” each time. Moreover, the Potency in test [2] was 54 µM (active) and inactive; in [5], 54 µM (active) and inactive; in test [11] it was 31.4 µM (active) and 6.31 µM (active); in test [13], 5.59 µM (active) and 7.08 µM (active).
`Brc1ccc(Br)cc1`: the Potency result in [1], in test [3], in test [4], in test [5], in [6] and in test [7] was “inactive” in each case. Besides, the Potency entry in test [8], in [9], in [10], in [11], in [12] and in [13] was “inactive” each time. Besides, the Potency entry in test [14] was “inactive”.
In the case of `O=NN(c1ccccc1)c1ccccc1`, the Potency result in test [1], in test [2], in test [3], in [4], in [5] and in [6] was “inactive” in each case. The Potency result in test [7], in test [8], in [9] and in test [14] was “inactive” in each case. Also, the Potency in [10] is 21.9 µM (active) and inactive; in [11], 39 µM (active) and 35.6 µM (active); in [12], 34.8 µM (active) and 63.3 µM (active); in test [13], 34.8 µM (active).
For `C[C@]12CC[C@H]3[C@@H](CCC4=CC(=O)CC[C@@H]43)[C@@H]1CC[C@@H]2O`, the Potency result in test [1], in [2], in [3], in test [4], in test [5] and in test [6] was “inactive” throughout. Besides, the Potency entry in test [7], in [8], in test [9], in test [10], in [12] and in test [13] was “inactive” each time. Further, the Potency entry in test [14] is “inactive”. Moreover, in test [11], the Potency was 39.6 µM (active) and 8.71 µM (active).
For `O=[N+]([O-])c1ccc(Nc2ccccc2)cc1`, the Potency result in [1], in [3], in test [6], in [7], in [8] and in [9] was “inactive” in each case. Besides, the Potency entry in [14] and in test [15] was “inactive” in each case. In addition, the Potency in [2] was 48.9 µM (active) and 48.6 µM (active); in test [4] it was 48.9 µM (active) and 24.3 µM (active); in test [5] it was 30.9 µM (active) and 48.6 µM (active); in test [10] it was 32 µM (active) and 35.6 µM (active); in test [11], 8.03 µM (active) and 20 µM (active); in [12], 32 µM (active) and 35.6 µM (active). Besides, the Potency in test [13] is 12.7 µM (active) and 22.4 µM (active).
As for `ClC(Cl)(Cl)Br`, the Potency entry in test [1], in test [2], in test [3], in [4], in test [5] and in test [6] was “inactive” in each case. For the same compound, the Potency result in test [7], in [8], in test [9], in [10], in test [13] and in test [14] was “inactive” throughout. The Potency result in [15] was “inactive”. In addition, the Potency in [11] was 39.4 µM (active). In addition, the activity change, negative = inhibition in test [11] is 17.8% [at 23.6 µM] (inactive); in [12], -6.85% [at 23.6 µM] (inactive).
As for `COP(=S)(OC)Oc1ccc(S(=O)(=O)N(C)C)cc1`, the Potency entry in test [1], in [3], in [4], in [17], in test [7] and in test [9] was “inactive” in each case. Also, in test [14], the Potency entry is “inactive”. Moreover, the Potency in test [5] was 34.4 µM (active) and inactive; in test [6], 39.9 µM (active); in test [10], 35.6 µM (active); in [11] it was 79.6 nM (active) and 55 nM (active); in test [12] it was 356 nM (active) and 490 nM (active); in test [13] it was 31.7 µM (active) and inactive. Further, the Potency in [15] is 7.96 µM (active) and 6.92 µM (active). Moreover, the max activation in test [16] is -2.31% (inactive). Also, the compound was called inactive in [18].
With `C[C@]12CCC(=O)C=C1CC[C@@H]1[C@@H]2CC[C@@]2(C)[C@H]1CC[C@]2(C)O`, the Potency result in [1], in test [3], in test [4], in [6], in test [7] and in test [8] was “inactive” in each case. Besides, the Potency entry in [9], in test [13] and in test [14] was “inactive” throughout. The Potency in [5] is 43.6 µM (active) and inactive; in [10] it was 45.2 µM (active) and inactive; in test [11], 35.9 µM (active) and inactive; in test [12], 35.9 µM (active).
As to `COc1ccc(CO)cc1`, the Potency result in test [1], in test [2], in [3], in test [4] and in test [14] was “inactive” in each case.

Source of the values: PubChem BioAssay (Tox21).
